The results in this text go back to PubChem BioAssay (NCI).

Holding throughout (test): NCI-60 one-dose screen, 48 h (100 = growth as untreated, 0 = no growth, -100 = all killed)
What all share (conditions): 10 µM unless noted

Assay [1] concerns SR leukemia.
In assay [2] the test system is RPMI-8226 leukemia.
For assay [3], the system named is OVCAR-8 ovarian.
Assay [4] relates to OVCAR-5 ovarian.
The subject of assay [5] is OVCAR-4 ovarian.
For assay [6], the system named is SK-OV-3 ovarian.
The subject of assay [7] is IGROV1 ovarian.
For assay [8], the system named is OVCAR-3 ovarian.
The subject of assay [9] is HS 578T breast.
In assay [10] the test system is NCI/ADR-RES ovarian.

About 83,000 compounds went through this panel and 20% of them were active in at least one assay; those are over-represented in the sample as a whole.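 A percent growth of 40 corresponds to 60% growth inhibition; 0 means no net growth; -100 means all cells died. Active threshold: below 10.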 Values without a mark were called inactive. The source made the active and inactive calls.

For the molecule `CN(C)c1ccc(/C=C2/C=C(c3ccccc3)OC2=O)cc1`, the growth in assay [1] is 26.7%; in [2] it was 84%; in [3], 100%; in assay [4], 108%; in assay [5] it was 93.4%; in assay [6], 93.9%. The growth is 74.7% in assay [7], 73.7% in assay [8], 101% in assay [9] and 73.1% in [10].
With `COc1ccc(NC(=O)c2sc3nc4c(cc3c2N)CCCC4)cc1`, the growth was 1.36% (active) in assay [1]; 14.8% in [2]; 25.5% in assay [3]; 78.8% in [4]; 57.3% in assay [5]; 39.4% in assay [6]. Further, the growth in assay [7] is 53.8%; in assay [8], 11.1%; in assay [9], 43.4%; in [10], 5.47% (active).
Turning to `CC1(C)OC(=O)C(=Cc2cccc(Br)c2)C(=O)O1`, the growth in assay [1] is 99.7%; in [2] it was 97.4%; in assay [3], 98.4%; in assay [4], 117%; in [5], 114%; in assay [6], 109%. Further, the growth in [7] is 102%; in [8], 107%; in [9], 90.8%; in [10], 107%.
For the molecule `CCN(CC)c1ccc(/C=N/NC(=O)c2ccc(Nc3ccnc(C(F)(F)F)c3)cc2)c(O)c1`, the growth in assay [1] was 153%; in assay [2], 20%; in assay [3], 44.6%; in [4], 32.5%; in [5] it was 32.4%; in assay [6], 10.1%. For the same molecule, the growth in [7] is 39.3%; in [8], 44%; in assay [9] it was 64.9%; in assay [10], 26.3%.
Regarding `C/C(C=O)=C\c1ccc2c(c1)OCO2`, the growth is 109% in [1]; 96.7% in assay [2]; 106% in [3]; 110% in assay [4]; 109% in [5]; 105% in assay [6]. For the same molecule, the growth was 116% in assay [7], 132% in assay [8], 115% in [9] and 107% in [10].
`COP(=O)(OC)c1nnn(-c2cccc([N+](=O)[O-])c2)c1C`: the growth was 104% in [1]; 103% in assay [2]; 101% in assay [3]; 104% in [4]; 103% in assay [5]; 123% in assay [6]. Also, the growth in assay [7] is 110%; in assay [8], 111%; in assay [9] it was 102%; in assay [10], 103%.
As to `Clc1nccc2c(-c3csc(-c4c[nH]c5ccccc45)n3)c[nH]c12`, the growth was 11.3% in assay [1]; 51.4% in assay [2]; 56.5% in [3]; 107% in assay [4]; 68.9% in assay [5]; 58.8% in assay [6]. Also, the growth was 68.6% in assay [7], 68.6% in assay [8], 45.2% in assay [9] and 53.1% in assay [10].
On to `CCCCCCOC(=O)CC1=C(C)/C(=C/c2[nH]c(-c3ccc[nH]3)cc2OC)N=C1C`, for which the growth in assay [1] was -44.5% (active); in assay [2], -52.3% (active); in assay [3], -55.1% (active); in assay [4] it was -9.61% (active); in assay [5], -29.2% (active); in assay [6], -34.5% (active). The growth was -8.74% (active) in [7], -93.9% (active) in assay [8], -27% (active) in assay [9] and -49.4% (active) in assay [10].
`O=C(Nc1ncc(Cc2ccccc2Cl)s1)c1cccs1`: the growth in assay [1] is 20.4%; in [2], 73.5%; in assay [3], 85.7%; in [4], 87.9%; in assay [5] it was 74.4%; in [6], 81.7%. The growth was 72.3% in assay [7], 79.2% in assay [8], 74.4% in assay [9] and 53.7% in [10].
For `Cn1cc(-c2csc(-c3cn(C(=O)OC(C)(C)C)c4ccccc34)n2)c2ccnc(Cl)c21`, the growth in [1] was 26%; in [2], 68.7%; in assay [3] it was 48.2%; in assay [4], 51.3%; in assay [5], 9.63% (active); in assay [6], 71.3%. In addition, the growth was 69.5% in [7], 61.3% in assay [8], 66.1% in assay [9] and 60% in assay [10].
With `Cc1ccc2nc(Cl)c(Cn3nnnc3SCc3ccccc3)cc2c1`, the growth in assay [1] was 80%; in assay [2], 93.1%; in assay [3] it was 97.3%; in assay [4], 94.3%; in assay [5], 86.9%; in [6] it was 97.7%. For the same molecule, the growth is 95.4% in [7], 105% in assay [8], 83.1% in [9] and 86.1% in assay [10].
Regarding `NC(=O)c1c(NC(=O)c2ccc(Cl)cc2)sc2c1CCC(=O)C2`, the growth in assay [1] is 13.3%; in assay [2], -14.3% (active); in assay [3], 61.3%; in [4], 86.5%; in assay [5], 9.18% (active); in assay [6], 93%. Also, the growth in [7] is 52.6%; in assay [8], 32.6%; in assay [9] it was 64%; in [10] it was 87.8%.
As for `CCOC(=O)c1c(NC(=O)c2ccc(C(C)(C)C)cc2)sc2cc(O)ccc12`, the growth in assay [1] was 87.9%; in assay [2], 104%; in assay [3], 92.7%; in assay [4], 104%; in assay [5] it was 104%; in assay [6] it was 109%. The growth in assay [7] is 80.8%; in [8], 110%; in [9], 105%; in assay [10], 89.2%.
Take `N#Cc1c(N2CCOCC2)nc(=S)[nH]c1-c1ccccc1`: the growth was 53.1% in assay [1]; 73.6% in assay [2]; 81.8% in assay [3]; 71.7% in assay [4]; 77.3% in [5]; 64.4% in assay [6]. The growth in assay [7] was 29.1%; in assay [8], 66.8%; in assay [9], 26.8%; in assay [10] it was 80.9%.
